Measurements as given in PubChem BioAssay AID624296 (National Center for Advancing Translational Sciences (NCATS), 2012).
The whole screen tested about 350,000 compounds, of which about 9,900 (2.8%) were called active. Inconclusive results (about 15%) are left out. The sample holds actives, similar compounds and a random draw of the others, so the mix is not that of the screen. Values without a mark were called inactive. The call rests on the fitted dose curve; in most records, active means well fitted activation curve with a large enough effect; inconclusive means small, poorly fitted or top-dose-only effect; inactive means no such curve, though single readings can be large or run the other way.

Assay: A quantitative high throughput screen for small molecules that induce DNA re-replication in MCF 10a normal breast cells. Further: nearly all actives have a fitted effect of over 50% in size. On activity, positive = re-replication: % of control where 0% means no effect.
Conditions: MCF 10A DNA re-replication, Hoechst nuclear intensity, 48 h; series mostly up to 46.1 µM; activity, positive = re-replication: at the top concentration
From the text: H Molecular Libraries Probe Production Network [MLPCN]
NIH Chemical Genomics Center [NCGC]
Assay Provider: Melvin DePamphilis, NICHD, NIH
Eukaryotic cells normally restrict genome duplication to once per cell division. When this process is aberrant, DNA re-replication occurs when cells reinitiate DNA replication before the first round of replication is complete. DNA re-replication induces the DNA damage response, arrests cell proliferation, and triggers apoptosis. The cell cycle components cyclin A, Cdt-1, Cdc6 and geminin are critical regulators of this process and their misregulation results in DNA re-replication in normal and cancer cells. To identify compounds that induce re-replication in normal cells, an image-based assay was used to measure DNA content of nuclei, as detected by the fluorescent DNA binding dye, Hoechst. Cell nuclei were imaged by a fluorescence scanning plate imager and compounds that induce DNA re-replication were identified by the increase of nuclei with elevated fluorescence intensity
For screening, 250 cells in 5 uL/well were dispensed into black clear 1536-well plates (Aurora) using a solenoid-based dispenser. Following transfer of 23 nL compound or DMSO vehicle by a pin tool, the plates were incubated 48 hr at 37 C and 5% CO2. After addition of 1 uL/well Hoescht stain, the plates were incubated 40 min at 37 C, 5% CO2 and total intensity of fluorescent objects (nuclei) were enumerated by an Acumen Explorer Ex3 (TTP LabTech) fluorescence scanning plate imager (405 nm excitation, 500-530 nm emission).
Keywords: NIH Roadmap, MLPCN, MLI, MLSMR, qHTS, NCGC, DNA replication, cancer
Potency means the concentration at half of the fitted maximal effect.

SMILES	activity, positive = re-replication [%]	Potency
CC(C)(C)OC(=O)N/N=C/c1cn(-c2ccccc2)nc1-c1cccnc1	7.39	–
O=C(COC(=O)c1cc(S(=O)(=O)N2CCOCC2)ccc1F)NC1CC1	-0.372	–
COC(C[C@@H]1O[C@@H]1C(=O)[C@H](C)OCc1ccccc1)OC	-8.59	–
COc1ccc(CCNC(=O)Cc2ccc(C)cc2)cc1OC	3	–
CC(C)c1ccc2c(c1)c(SC(C)(C)C)c(CC(C)(C)C(=O)O)n2Cc1ccc(Cl)cc1	–	2.91 µM (active)
CCCN(CC1CC1)C(=O)COC(=O)c1ccc(C)cc1O	5.42	–
COc1cc2c(cc1OC)C1C(=O)c3cc(OS(C)(=O)=O)c(OC)cc3C1N(C)C2=O (centres undefined)	11.8	–
CCN(C[C@H]1N[C@@](CC)(C(=O)OC)[C@H]2C(=O)N(Cc3ccccc3)C(=O)[C@@H]12)S(=O)(=O)c1ccc(C(F)(F)F)cc1	-4.29	–
O=C(COC(=O)c1ccc(O)cc1O)NC(=O)c1ccccc1	0.164	–
CCO/N=C(/C)c1c(O)cc(-c2ccccc2)n(-c2ccccc2)c1=O	–	14.6 µM (active)
CC1=CC(=NNS(=O)(=O)c2ccc([N+](=O)[O-])cc2)CC(C)(C)C1	9.01	–
O=C(NCCN1CCOCC1)/C(=C/c1ccc(F)cc1)NC(=O)c1ccccc1	-3.22	–
COc1ccc2sc(-c3ccc(S(C)(=O)=O)cc3)c(-c3ccc(C(N)=O)cc3)c2c1	–	25.9 µM (active)
CCOc1cccc(/C=C/c2ccc3ccccc3n2)c1OC(C)=O	–	23.1 µM (active)
N#CC1(Nc2ccc(-c3ccc(Cl)cc3)cc2)CCCC1	-2.31	–
CCOC(=O)[C@H]1[C@H]2COc3ccc(C)cc3[C@@H]2N2C(=O)CN(Cc3ccc(F)cc3)C(=O)[C@@]12C	-2.25	–
CCOC(=O)C(C)n1cnc2c(nnn2-c2cccc(OC)c2)c1=O (centres undefined)	-1.31	–
O=C(Nc1ccc(Cl)c(Cl)c1)N1CC=C(c2ccccc2)CC1	–	14.6 µM (active)
CCOC(=O)CSc1ncc(-c2cccc(Cl)c2)cn1	-0.286	–
CC(C)=CCc1c(O)c(CC=C(C)C)c2occ(-c3ccc(O)cc3)c(=O)c2c1O	–	9.2 µM (active)
CC[C@@H](C)[C@@H]1CN([C@@H](C)CN2CCC[C@H]2CN2C(N)=NC[C@H]2C(C)C)C(=N)N1CCc1ccc(Cl)c(Cl)c1	-21.4	–
Cc1cccc(NC(=S)N2CCCC(c3nc4ccccc4[nH]3)C2)c1 (centres undefined)	–	1.03 µM (active)

SMILES	activity, positive = re-replication [%]	Potency
CCN(CC)c1ccc(/C=N/NC(=O)CNC(=O)c2cccnc2)cc1	2.8	–
Nc1ncnc2c1ncn2[C@@H]1O[C@H](CNS(=O)(=O)c2ccc(-c3ccno3)s2)[C@@H](O)[C@H]1O	-2.41	–
COc1cccc(NC(=O)CSc2nnc(C3CCCCC3)n2N)c1	-0.852	–
COc1ccc(NC(=O)/C(C#N)=C\c2cc(OC)c(OCc3ccc(C(=O)O)cc3)cc2Br)cc1	–	16.4 µM (active)
Cc1ccc(S(=O)(=O)CC(=O)Nc2nnc(C)s2)cc1	12.8	–
O=C(/C=C/c1cn(-c2ccccc2)nc1-c1ccc2c(c1)OCCO2)NCCCN1CCOCC1	10	–
CCc1c(C)sc(NC(=O)/C=C/c2ccc3c(c2)OCO3)c1C(=O)OC	–	5.8 µM (active)
O=C(NCC1(N2CCCCC2)CCCCC1)c1cccc(S(=O)(=O)Nc2ccccc2Cl)c1	17.7	–
O=S(=O)(NCCc1ccc(F)cc1)c1cccc2cccnc12	-10.9	–
CC(C)CN(Cc1c(O)ccc2c(=O)c(-c3ccccc3)coc12)CC(C)C	-5.6	–
Cc1sc2ncnc(N3CCC(C(=O)Nc4ccc(F)cc4Cl)CC3)c2c1C	8.78	–
COc1ccc(NC(=O)COC(=O)c2n[nH]c3ccccc23)c(OC)c1	0.862	–
S=C(Nc1cccc(Cl)c1)Nc1ccc2cn[nH]c2c1	-1.25	–
COc1cc(NS(=O)(=O)c2ccc3ccccc3c2)c2ncccc2c1	–	5.17 µM (active)
O=C1CC(C(=O)O)NC(=S)N1 (centres undefined)	-28.6	–
COc1ccccc1C(=O)Nc1ccc(OCC(=O)N2CCCCC2)cc1	-5.49	–
CS(=O)(=O)c1ccc2nc(NC(=O)c3ccc(N4CCCC4=O)cc3)sc2c1	-12.8	–
COC(=O)CSC1=C(C#N)C(c2ccccc2OC)C(C(=O)OC)C(=O)N1 (centres undefined)	2.02	–
CCN(C(=O)COC(=O)Cc1c(F)cccc1Cl)c1c(N)n(Cc2ccccc2)c(=O)[nH]c1=O	-0.793	–
COc1ccc(N(C(=O)c2snc(C(N)=O)c2N)C(C(=O)NC2CCCC2)c2ccc(C)o2)c(OC)c1 (centres undefined)	–	20.6 µM (active)
CCOc1cc(CN2CCCC(CO)(Cc3ccc(F)cc3F)C2)ccc1OC (centres undefined)	–	3.66 µM (active)
CC(=O)Nc1ccc(Nc2cc(C)nc(Nc3ccc(NC(C)=O)cc3)n2)cc1	3.9	–

SMILES	activity, positive = re-replication [%]	Potency
COc1ccccc1/C=N/Nc1nc(C)c(C(C)=O)s1	5.97	–
COC(=O)C1CCN(C(=O)COC(=O)c2cc(S(=O)(=O)N3CCOCC3)ccc2C)CC1	1.29	–
O=C1CC2(CCCC2)C(=O)N1CN1CCN(S(=O)(=O)c2ccc(F)cc2F)CC1	15.1	–
Cc1ccc(S(=O)(=O)N2CCN(c3ccccc3)CC2)cc1C	1.22	–
O=C1COc2ccc(C(=O)COC(=O)CCOc3ccccc3)cc2N1	1.68	–
O=C(N=C1SC2CS(=O)(=O)CC2N1c1ccccc1)c1ccccc1 (centres undefined)	-22.6	–
C[C@]12CCC(=O)C=C1C=CC1C2CC[C@@]2(C)C1CC[C@@]21CCC(=O)O1 (some centres undefined)	-1.52	–
Cc1ccc(S(=O)(=O)Nc2nc(C)cc(N/N=C/c3ccc(O)cc3)n2)cc1	-0.365	–
CCOc1ccc(S(=O)(=O)N2CCC(C(=O)NCC(=O)Nc3cccc(Cl)c3C)CC2)cc1	27.2	–
COc1ccc2c(c1)c(=Cc1ccc(N(C)C)cc1)c1cc(-c3ccccc3)[n+](C)n12	-16.6	–
C/C(=N\Nc1ccc(Cl)nn1)c1ccccc1O	-5.86	–
Cc1c(C(=O)N2CCCc3ccccc32)sc2nc(-c3ccccc3)cn12	0.373	–
CN(CC(=O)Nc1ccc(F)c(F)c1F)C(=O)C1CC(=O)N(C2CCCC2)C1 (centres undefined)	-28.2	–
CCCCCCSc1ccc([C@@H]2[C@H]3C(=O)N(CC)C(=O)[C@H]3[C@]3(C(=O)OC)CCCCN23)cc1	-61.3	–
CC(C#N)(NC(=O)CN1CCN(S(=O)(=O)c2cc(C(F)(F)F)ccc2Cl)CC1)C1CC1 (centres undefined)	6.07	–
CCC(CO)Oc1cc(NC(=O)c2cccc(F)c2)c2ncn(C(C)C)c2c1 (centres undefined)	-20.7	–
COc1ccccc1-c1nn(Cc2ccccc2)cc1C(=O)N1CCN(c2ncccn2)CC1	13.2	–
Cc1ccnc(SCCn2c(Br)nc3c2c(=O)[nH]c(=O)n3C)n1	-10.4	–
O=C(NCc1ccncc1)C(=O)NCC1OCCN1S(=O)(=O)c1ccc(Br)cc1 (centres undefined)	–	18.4 µM (active)
COC(C[C@H](O)CC(=O)[C@@H](C)OCc1ccccc1)OC	-5.01	–
